High-throughput results as filed in PubChem BioAssay.
An excerpt weighted towards active compounds, which were near 11% of everything screened.
USP30 block – inhibitors of human USP30 deubiquitinase; purified USP30, Ub-rhodamine cleavage fluorescence; inhibition, % at 25 µM; AID 1645860, 2021; 5.3% of 47,000 active; Ubiquitin carboxyl-terminal hydrolase 30 (Homo sapiens), Q70CQ3
USP28 block – inhibitors of human USP28 deubiquitinase | Ubiquitin carboxyl-terminal hydrolase 28 (Homo sapiens), Q96RU2 | inhibition, % at 25 µM | purified USP28, Ub-rhodamine cleavage fluorescence, 30 min | AID 1645857, 2021 | 3% of 47,000 active
OTUD3 inh – inhibitors of human OTUD3 deubiquitinase; purified OTUD3, Ub-rhodamine fluorescence, 2 h; OTU domain-containing protein 3 (Homo sapiens), Q5T2D3; inhibition, % at 25 µM; 0.7% of 47,000 active
USP17 block – inhibitors of human USP17 deubiquitinase; inhibition, % at 50 µM; 6.5% of 47,000 active; AID 1645855, 2021; Ubiquitin carboxyl-terminal hydrolase 17-like protein 5 (Homo sapiens), A8MUK1; purified USP17, Ub-rhodamine cleavage fluorescence, 3 h
Numbers without * were called inactive; i = inactive; x = no result given. No stated cut-off is given here; in the data, active means inhibition above about 30%; inactive means the rest.

SMILES	USP30 block	USP28 block	OTUD3 inh	USP17 block
CCOc1nc2cccnc2n(CC(=O)Nc2ccccc2CC)c1=O	-175	-33	-45	-20
Cc1oc2ncnc(Oc3ccc(F)cc3)c2c1C	41*	14	21	29
CCOC(=O)c1ccc(NC(=O)CSc2nnc(CNC(=O)c3ccccc3F)o2)cc1	10	4	10	20
Cc1n[nH]c(C)c1N1C(=O)c2cccc3c(N4CCOCC4)ccc(c23)C1=O	i	-235	-163	-129
CC(C)N1C[C@@H]2C[C@H](NC(=O)c3cccs3)CN2Cc2ccccc21	i	-97	-120	-119
Cc1ccc(Cl)cc1NC(=O)CSc1nc2cn(C)nc2c(=O)n1CC1CC1	54*	28	38*	68*
O=C(CSc1nc2ccccc2n1S(=O)(=O)c1ccc(Br)cc1)Nc1ccc(Br)cc1F	0	27	13	34*
COc1ccnc2c1c(=O)n(CC(=O)NC1CCCC1)c(=O)n2C	5	-5	-4	10
Cc1ccccc1-c1cc(C(=O)Nc2ccc(Br)c(Br)c2)c2ccccc2n1	-25	-2	-6	-9
Cc1ccc(N2CC(C(=O)NCCc3ccc(Cl)cc3)CC2=O)cc1 (centres undefined)	4	-5	-7	41*
COc1ccc(C2/C(=C(\O)c3ccccc3)C(=O)C(=O)N2c2nc3ccc(F)cc3s2)cc1 (centres undefined)	55*	15	19	x
COc1ccc(-n2ncc(C(=O)N3CCN(c4cc(C)ccc4C)CC3)c2C2CCNCC2)cc1	30*	11	20	-18
CC(C)N1C[C@@H]2OCC(=O)N(Cc3nccn3C)[C@@H]2C1	-62	-29	-20	-20
C/C1=C/C=C/[C@H](C)[C@H](O)[C@@H](C)[C@@H](O)[C@@H](C)[C@H](O)[C@H](C)[C@@H](O)[C@@H](C)/C=C(/C)C(=O)c2c(O)c(C)cc3c2C(=O)C=C(NC1=O)C3=O	-62	-6	-10	51*
CCCCNc1nc2c(-c3ccccc3)nnn2c2ccccc12	9	-4	2	68*
c1ccc(-c2cn(-c3ccccc3)c3ncnc(NC4CC4)c23)cc1	4	35*	-14	-7
O=C(Cc1ccc2ccccc2c1)Nc1ccccc1O	-8	3	-1	11
COc1ccc(-c2nc(SCC(=O)Nc3ccc(Cl)cc3F)n[nH]2)cc1	33*	-1	-4	59*
O=C1CC(C(=O)Nc2cccc(Br)c2)c2ccc(F)cc2N1 (centres undefined)	11	39*	10	11
Cc1cccc(C)c1NC(=O)Cn1c(=O)n(CCCCC(=O)NCc2ccc3c(c2)OCO3)c(=O)c2ccccc21	67*	32*	18	33*
CCOC(=O)N1CCC(NC(=O)c2cn(-c3ccc(C)cc3)nn2)CC1	x	x	0	60*
O=C(NCc1ccco1)c1cccc(S(=O)(=O)N2CC(c3ccccc3)CC2=O)c1 (centres undefined)	-58	-5	-7	-5
O=C(NCc1ccccc1CN1CCCC1)c1cccc2cccnc12	-27	37*	-12	3
Cc1ccc(NC(=O)Cn2c(C)ccc(NC(=O)Nc3cccc(C)c3)c2=O)cc1	-20	-4	-1	-2
CC(C)CCN1Cc2c(C(=O)Nc3ccccc3)ncn2-c2ccccc2S1(=O)=O	-13	-11	-15	-10
SMILES	USP30 block	USP28 block	OTUD3 inh	USP17 block
O=C(/C=C/c1cccc([N+](=O)[O-])c1)Nc1nc2n(n1)C(c1ccccc1)CC(=O)N2 (centres undefined)	38*	29	22	19
Cn1c(N)c(C(=O)Cn2nnc(-c3ccccc3Cl)n2)c(=O)n(C)c1=O	-5	-20	-9	-7
O=C(c1noc2c1CCc1sccc1-2)N1CCc2ccccc21	-22	-11	-5	8
Cc1cccc(-c2nn(-c3ccccc3)c3c2c(C)cc(=O)n3CC(=O)N2CCOCC2)c1	-10	-16	-14	-1
O=C(Nc1ccc(Cl)cc1F)c1cc(-c2ccncc2)n[nH]1	74*	25	8	67*
CC1(C)C=Cc2cc(O)ccc2O1	-8	-3	0	40*
COc1cc2c(=O)n(CCC(=O)NC3CCCC3)c(=O)n(CC(=O)Nc3cccc(Cl)c3)c2cc1OC	24	18	24	42*
Cc1ccccc1OCCCn1c(CN(C)C(=O)c2ccco2)nc2ccccc21	-6	-4	-10	30*
O=C(Oc1ccc(-c2cnc3ccccc3n2)cc1)c1ccc(F)cc1	-2	-4	0	65*
Cc1ccc(NC(=O)CCc2ccc3nc[nH]c3c2)c(C)c1	10	-7	-6	-8
Cc1ccc(NC(=O)CC2C(=O)Nc3nc(-c4ccccc4)nn32)cc1 (centres undefined)	21	11	13	45*
CCC(C)Oc1cccc(C(=O)Nc2ccc(CN3CCOCC3)cc2)c1 (centres undefined)	0	80*	-3	-8
O=C(CCc1nc(CSc2nc3ccccc3o2)no1)Nc1ccccc1F	16	48*	13	17
Cc1ccc(CNc2nc3c(-c4ccc(C)cc4)nnn3c3ccccc23)cc1	0	-4	-1	5
Cc1nc(-c2ccc(NC(=O)N3CCN(c4ccccc4F)CC3)cc2)no1	-8	0	-5	0
Cc1ncc(-c2cncc(CC3CCCN(C(=O)C(C)(C)C)C3)n2)n1C (centres undefined)	-15	1	13	-27
CSCCC(NS(=O)(=O)c1ccc2c(c1)OCCO2)c1nnc2ccccn12 (centres undefined)	-21	-9	0	-13
O=C(COc1ncnc2scc(-c3ccccc3)c12)c1ccc2c(c1)OCCO2	-188	-54	-24	-20
CCCC[C@@H](C)/C=C(C)/C=C(\C)C(=O)NC1=C[C@](O)(/C=C/C=C/C=C/C(=O)NC2=C(O)CCC2=O)[C@@H]2O[C@@H]2C1=O	2	73*	69*	73*
Cc1cc(C)cc(-n2ccn3c(CCC(=O)Nc4cccc(F)c4)nnc3c2=O)c1	-9	-7	-8	1
Cc1ccc(C(=O)Nc2nccnc2C(=O)NCc2ccccc2F)cc1	-9	-2	-7	23
Cn1c(CN2CCOCC2)nnc1SCC(=O)Nc1ccc(F)cc1	-4	-2	0	1
O=C(COc1cccnc1[N+](=O)[O-])N1CCC(Cc2ccccc2)CC1	26	-4	-1	-14
Cc1cccc(NC(=O)Cn2cnc(-c3noc(-c4ccccc4)n3)c2)c1C	44*	39*	37*	18
